# From PubChem BioAssay (EPA / NIEHS)
# Inconclusive results are not listed. Activity calls are given as the source filed them. Rule for the calls: active = hit-call score of the fitted dose curve at least 0.9, where 1 is the maximum; inconclusive = response in the unintended direction; inactive = score below 0.9.
# Target: Estrogen receptor beta (Homo sapiens) (UniProt Q92731)
# Assay: OT_ER_ERbERb_0480: Odyssey Thera (OT) 8-hour HEK293T Protein-Complementation Assay for Estrogen Receptor-beta/-beta Homodimer (AID 2283357);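 note: active means signal gain over DMSO baseline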
# In short: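 Homodimerization of ER-beta LBD measured by protein-fragment complementation in HEK293T; 8 h dosing; fixed, Draq5 counterstain; fluorescence intensity gain over DMSO baseline, positive fitting direction; laser scanning cytometry.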
# Chain of Estrogen receptor beta (Homo sapiens) (Q92731 whole entry, looked up): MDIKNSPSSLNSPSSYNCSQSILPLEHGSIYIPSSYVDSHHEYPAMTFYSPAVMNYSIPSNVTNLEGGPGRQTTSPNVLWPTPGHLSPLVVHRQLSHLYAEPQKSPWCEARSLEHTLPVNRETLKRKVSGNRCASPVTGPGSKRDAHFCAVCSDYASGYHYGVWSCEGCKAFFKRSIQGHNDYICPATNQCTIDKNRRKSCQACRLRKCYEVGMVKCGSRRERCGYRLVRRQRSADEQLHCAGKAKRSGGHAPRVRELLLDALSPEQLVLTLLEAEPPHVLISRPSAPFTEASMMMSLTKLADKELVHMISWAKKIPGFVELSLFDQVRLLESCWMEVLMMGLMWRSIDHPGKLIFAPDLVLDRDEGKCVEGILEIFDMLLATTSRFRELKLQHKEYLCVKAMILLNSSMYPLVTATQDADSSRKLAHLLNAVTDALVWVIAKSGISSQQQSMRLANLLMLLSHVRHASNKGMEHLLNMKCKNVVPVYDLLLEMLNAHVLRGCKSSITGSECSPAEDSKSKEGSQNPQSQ
Structure (SMILES),outcome,AC50
Cn1c([N+](=O)[O-])cnc1COC(N)=O,inactive,–
O=C(c1ccccc1)C1CCC1,inactive,–
COC(=O)c1c(C)cc(O)c(C)c1O,–,55.5 µM (active)
CC(C)c1ccc2cc(C(C)C)ccc2c1,inactive,–
CC/C=C\C/C=C\C/C=C\CCCCCCCC(=O)O,inactive,–
CC(C)(C)c1ccc(-c2ccc(C(C)(C)C)cc2)cc1,inactive,–
CC(C)=CCC[C@H](C)CCO,inactive,–
CCCc1ccc(OC)cc1,inactive,–
CC(=O)[C@H]1[C@H](C#N)C[C@H]2[C@@H]3CC=C4C[C@@H](O)CC[C@]4(C)[C@H]3CC[C@@]21C,inactive,–
O=c1cc(-c2ccccc2)oc2ccccc12,inactive,–
Cc1cc(C)c(C(=O)O)c(C)c1,inactive,–
CN(C)c1ccc(C(=N)c2ccc(N(C)C)cc2)cc1,inactive,–
CCOC(=O)Cc1cccc2ccccc12,inactive,–
CC1=CC[C@H]2C[C@@H]1C2(C)C,inactive,–
O=S(=O)(O)c1ccccc1C=Cc1ccc(-c2ccc(C=Cc3ccccc3S(=O)(=O)O)cc2)cc1,–,65.5 µM (active)
CCCCCCCCCCCCCOP(=O)(O)O,inactive,–
CCCCCCCOC(=O)CCC,inactive,–
CCCCC/C=C\C/C=C\CCCCCCCC(=O)OC,inactive,–
CC1=NN(c2cc(S(=O)(=O)O)ccc2Cl)C(=O)C1N=Nc1ccccc1 (centres undefined),inactive,–
CC(C)(C)c1ccc(N)cc1,inactive,–
CC(C)(C)c1ccc(OC(=O)c2ccccc2O)cc1,inactive,–
O=C(C=Cc1ccccc1)OCc1ccccc1,inactive,–
O=C1CCCC1,inactive,–
Cc1ccc(C(C)c2ccc(C)c(C)c2)cc1C,–,68.1 µM (active)
CC=C1CC2C=CC1C2 (centres undefined),inactive,–
O=C(O)CCCC[C@@H]1SC[C@@H]2NC(=O)N[C@@H]21,inactive,–
Oc1ccc(Cl)cc1Cc1cc(Cl)ccc1O,–,11.9 µM (active)
Cc1ccc(N/N=c2\c(=O)cc/c(=N/Nc3ccc(S(=O)(=O)O)cc3)c2=O)c(C)c1,inactive,–
O=S1(=O)OC(c2ccc(O)cc2)(c2ccc(O)cc2)c2ccccc21,inactive,–
C=CC(=O)NC(C)(C)CS(=O)(=O)O,inactive,–

# Target: human Peroxisome Proliferator-activated Receptor alpha (PPARa), PPARA (gene 5465) (UniProt Q07869)
# Sequence (Q07869 whole entry, looked up): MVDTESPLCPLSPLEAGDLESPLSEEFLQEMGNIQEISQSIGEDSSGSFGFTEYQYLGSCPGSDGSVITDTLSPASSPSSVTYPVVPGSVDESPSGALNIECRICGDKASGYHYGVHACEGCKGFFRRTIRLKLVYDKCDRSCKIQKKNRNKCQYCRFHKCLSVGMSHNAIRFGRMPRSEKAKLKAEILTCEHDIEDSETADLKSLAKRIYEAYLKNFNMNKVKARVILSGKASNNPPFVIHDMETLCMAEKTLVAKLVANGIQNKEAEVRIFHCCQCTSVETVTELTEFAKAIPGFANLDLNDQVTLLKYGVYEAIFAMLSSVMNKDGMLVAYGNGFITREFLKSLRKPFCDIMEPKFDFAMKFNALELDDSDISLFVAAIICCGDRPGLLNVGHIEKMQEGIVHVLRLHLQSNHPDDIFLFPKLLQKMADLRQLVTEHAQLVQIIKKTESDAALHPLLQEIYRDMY
# Assay: NVS_NR_hPPARa: NovaScreen (NVS) Nuclear Receptor Binding Assay for human Peroxisome Proliferator-activated Receptor alpha (PPARa) (AID 2283359);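 note: activity means loss of TR-FRET signal versus DMSO baseline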
# In short: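 TR-FRET signal measured at 1 h post-dosing; loss-of-signal versus DMSO negative control taken as activity. Extracted gene-protein, cell-free format. Initial single-point duplicates at 25 uM, then concentration-response retests.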
Structure (SMILES),outcome,AC50
CC/C=C\C/C=C\C/C=C\CCCCCCCC(=O)O,inactive,–
CCCCCCCCCCCCCOP(=O)(O)O,inactive,–
CCCCC/C=C\C/C=C\CCCCCCCC(=O)OC,inactive,–
Oc1ccc(Cl)cc1Cc1cc(Cl)ccc1O,–,14 µM (active)
